Results filed as inconclusive are left out. Activity calls are given as the source filed them. The call rests on the fitted dose curve; in most records, active means well fitted inhibition curve with a large enough effect; inconclusive means small, poorly fitted or top-dose-only effect; inactive means flat fitted curve, though single readings scatter. Peptide text beside a SMILES is read from it.
How the values were obtained:
Assay in all cases: qHTS profiling for inhibitors of Plasmodium falciparum proliferation (AID 504749); further: nearly all actives have a fitted effect of over 60% in size
Settings in all cases: P. falciparum in erythrocytes, SYBR Green DNA, 72 h; series mostly up to 28.7 µM
CP268 = test system: CP268
Outline: (§1)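 Fluorescence of SYBR Green-bound parasite DNA, read at 485/535 nm, served as the growth measure. Infected erythrocytes were cultured with compound 72 h; artemisinin (0.29 uM) and DMSO wells defined the normalization range.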

CP269 = test system: CP269
Outline: as §1

CP286 = test system: CP286
Outline: as §1

CP291 = test system: CP291
Outline: as §1

CP297 = test system: CP297
Outline: as §1

CP305 = test system: CP305
Outline: as §1

CP315 = test system: CP315
Outline: as §1

CP325 = test system: CP325
Outline: as §1

CP329 = test system: CP329
Outline: as §1

CP335 = test system: CP335
Outline: as §1

DFO2036 = test system: DFO2036
Outline: as §1

DIV14 = test system: DIV14
Outline: as §1

DIV17 = test system: DIV17
Outline: as §1

DIV30 = test system: DIV30
Outline: as §1

Dd2 = test system: Dd2
Outline: as §1

ECU = test system: ECU
Outline: as §1

FAB9 = test system: FAB9
Outline: as §1

GB4 = test system: GB4
Outline: as §1

HB3 = test system: HB3
Outline: as §1

ICS = test system: ICS
Outline: as §1

Measured: Potency
Potency means the concentration at half of the fitted maximal effect.

C[C@H](Cn1cnc2c(N)ncnc21)OCP(=O)(O)O
inactive: all assays above

O=P(O)(O)C(O)(Cn1ccnc1)P(=O)(O)O
inactive: all assays above

CC1(C)NC(=O)N(c2ccc([N+](=O)[O-])c(C(F)(F)F)c2)C1=O
inactive: all assays above

CN(C)c1ccc2nc3ccc(=[N+](C)C)cc-3sc2c1
active: CP268 0.0379 µM | CP269 0.0849 µM | CP286 0.0126 µM | CP291 0.0536 µM | CP297 67.5 nM | CP305 0.0213 µM | CP315 0.151 µM | CP325 0.0478 µM | CP329 0.0601 µM | CP335 37.9 nM | DFO2036 70.8 nM | DIV14 26.9 nM | DIV17 19 nM | DIV30 67.5 nM | Dd2 0.0398 µM | ECU 25.1 nM | FAB9 0.0316 µM | GB4 30.1 nM | HB3 0.0224 µM | ICS 7.1 nM

Nc1cc(C(Cl)=C(Cl)Cl)c(S(N)(=O)=O)cc1S(N)(=O)=O
inactive: all assays above

O=C(O)c1cccc(-c2noc(-c3ccccc3F)n2)c1
inactive: all assays above

Cc1ccc(C)c(OCCCC(C)(C)C(=O)O)c1
inactive: all assays above

Nc1cccc2c1CN(C1CCC(=O)NC1=O)C2=O (stereo not given)
inactive: all assays above

CS(=O)(=O)OCCCCOS(C)(=O)=O
inactive: all assays above

O=C(O)c1cc(=O)c2c(OCC(O)COc3cccc4oc(C(=O)O)cc(=O)c34)cccc2o1
inactive: all assays above

Nc1ccc(S(N)(=O)=O)cc1
inactive: all assays above

O=C(NC(Cc1cc(=O)[nH]c2ccccc12)C(=O)O)c1ccc(Cl)cc1 (stereo not given)
inactive: all assays above

CCC(C)(Oc1ccc(C2(c3ccc(OC(C)(CC)C(=O)O)cc3)CCCCC2)cc1)C(=O)O (stereo not given)
inactive: all assays above

Cn1c(NCCN(CCO)CCCc2ccc([N+](=O)[O-])cc2)cc(=O)n(C)c1=O
inactive: all assays above

O=C(O)c1cccnc1Nc1cccc(C(F)(F)F)c1
inactive: all assays above

COc1ccc(C2(C#N)CCC(C(=O)O)CC2)cc1OC1CCCC1 (stereo not given)
inactive: all assays above

CC1(C)CCC(C)(C)c2cc(NC(=O)c3ccc(C(=O)O)cc3)ccc21
inactive: all assays above

Cc1cccc(C)c1OCC(=O)N[C@@H](Cc1ccccc1)[C@@H](O)C[C@H](Cc1ccccc1)NC(=O)[C@H](C(C)C)N1CCCNC1=O
active: CP268 9.53 µM | CP269 6.75 µM | CP286 7.08 µM | CP291 13.5 µM | CP297 4260 nM | CP305 13.5 µM | CP315 6.75 µM | CP325 13.5 µM | CP329 12 µM | CP335 4780 nM | DFO2036 3980 nM | DIV14 1900 nM | DIV17 1900 nM | DIV30 1900 nM | Dd2 10 µM | ECU 1000 nM | FAB9 11.2 µM | GB4 3790 nM | HB3 7.94 µM | ICS 891 nM

CCCOc1ccc2nc(NC(=O)OC)[nH]c2c1
inactive: all assays above

O=C(NCCO[N+](=O)[O-])c1cccnc1
inactive: all assays above

CC(S)C(=O)NCC(=O)O (stereo not given)
inactive: all assays above

CN1C(C(=O)Nc2ccccn2)=C(O)c2sccc2S1(=O)=O
inactive: all assays above

CC(C)(S)[C@@H](N)C(=O)O
inactive: all assays above

CC(C)[C@H](N)C(=O)OCCOCn1cnc2c(=O)[nH]c(N)nc21
inactive: all assays above

Cc1cc2cc3c(C)cc(=O)oc3c(C)c2o1
inactive: all assays above

COC(=O)[C@H](Cc1ccccc1)NC(=O)[C@@H](N)CC(=O)O (H-Asp-Phe-OMe)
inactive: all assays above

Source: PubChem BioAssay (NCATS)
